Compound activity (PubChem BioAssay)
HSP90 refold inh: blocks HSP90-mediated luciferase refolding in reticulocyte lysate; Rabbit reticulocyte lysate, luciferase refolding luminescence, 3 h; inhibition, % at 5.6 µM; 0.91% of 290,000 active; AID 1789;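 active = inhibition above the screen-wide mean plus 3 SD, computed separately per campaign, cut at about 16% in these data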;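 note: inhibitors lower the luminescence because luciferase stays unfolded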
TWEAK-Fn14 inh: inhibitors of TWEAK-Fn14 interaction signaling; 2% of 360,000 active; AID 1159606; inhibition, % at 10 µM; TWEAK-stimulated Fn14 reporter cells, luciferase luminescence, 8 h; in the data active = inhibition above about 50%
C8 TRAIL sens: caspase-8 TRAIL sensitization. NB7+C8 cells + TRAIL, ATPlite viability luminescence. 1% of 360,000 active. inhibition (viability loss, TRAIL sensitization), % at 10 µM. AID 624354;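 active = compounds causing at least 50% loss of cell viability in the single-dose screen, relative to plate controls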
aSyn 5UTR inh: MLPCN primary screen, SNCA 5' untranslated region | alpha-synuclein 5'UTR reporter, inhibitor activity | inhibition, % (tested at 7.5 µM) | 0.82% of 300,000 active | AID 1813; in the data active = inhibition above about 60%;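 note: H4 neuroglioblastoma cells stably carrying SNCA 5'UTR luciferase fusion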
HIF-2a inh: HIF-2a inhibition. inhibition, % at 18.8 µM. 786-0 RCC cells HIF-2a reporter, luciferase luminescence, overnight. 0.72% of 360,000 active. AID 624352;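 active = inhibition of the luminescence signal of 40% or more relative to plate controls, in a single-dose primary screen at 18.75 µM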
TROY signal inh: blocks TROY-dependent signaling in reporter cells | Q293 LMP1-TROYcd NF-kB luciferase reporter, 4 h | inhibition, % at 10 µM | 0.98% of 360,000 active;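 active = compounds whose plate-normalised and pattern-corrected inhibition of the luciferase reporter signal at the single screening dose is 50% or more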
Of the large screens only hits and unclear results are named; the others gave an inactive call. Compounds with a hit are over-represented: about 3.9% of the library has one in this group of screens.

CCOC(=O)c1c(C)oc2ccc(O)c(CN(C)C)c12	none
CN1C(=O)C(Cl)(Cl)C(=O)c2ccccc21	TWEAK-Fn14 inh 51
CCOC(=O)C1=CCC(c2ccc(N(CC)CC)cc2)N(S(=O)(=O)c2ccc(C)cc2)C1c1ccc([N+](=O)[O-])cc1 (stereo not drawn)	none (no result: HSP90 refold inh, TWEAK-Fn14 inh, aSyn 5UTR inh, TROY signal inh)
Cn1nc(CC(=O)Nc2ccc(N3CCN(C(=O)OC(C)(C)C)CC3)cc2)c2ccccc2c1=O	aSyn 5UTR inh 77
COc1ccc(Nc2nc(NCc3cccs3)nc3ccsc23)cc1OC	TWEAK-Fn14 inh 54 (no result: HSP90 refold inh, aSyn 5UTR inh)
CC(C)c1cc(C(=O)NNC(=S)NC2CCCCC2)cs1	TWEAK-Fn14 inh 50.3
Cc1ccc(N/C(N)=N/c2nc(C)cc(N3CCCCC3)n2)c(C)c1	TROY signal inh 61
COc1ccc(C(=O)Nc2cccc(OC)c2)cc1	C8 TRAIL sens 53
Cc1ccc(C(=O)c2ccccc2C(=O)OCC(=O)Nc2ccc(SC(F)F)cc2)cc1	TWEAK-Fn14 inh 53
COc1ccc(C(=O)Nc2ccccc2C(=O)N/N=C/c2ccccn2)cc1OC	C8 TRAIL sens 84.6
CC(C)=CCc1cc([C@@H]2CC(=O)c3ccc(O)c(CC=C(C)C)c3O2)ccc1O	TWEAK-Fn14 inh 58 (no result: HSP90 refold inh)
Cc1csc(NC(=O)Cc2coc3cc(C)c(C(C)C)cc23)n1	TROY signal inh 55
COc1cc(/C=N/Nc2nncc3ccccc23)cc(OC)c1OC	none
CCc1ccc(NC(=O)Cn2cnc3c(=O)n(C)c(=O)n(C)c32)cc1	none
COc1ccccc1-c1ccc2c(c1)O[C@@H](CN(C)C(=O)c1ccncc1)[C@H](C)CN([C@@H](C)CO)S2(=O)=O	none (no result: HSP90 refold inh, aSyn 5UTR inh)
CCCCC1C(=O)N(c2ccccc2)N(c2ccccc2)C1=O	none
COc1ccc(CNCCC(c2ccc(OC(C)C)cc2)c2ccccc2OC)cc1 (stereo not drawn)	aSyn 5UTR inh 134
CCCC1COC(Cn2cncn2)(c2ccc(C)cc2)O1 (stereo not drawn)	none
N#Cc1ccc(NC(=O)CSc2cn[nH]n2)cc1	TWEAK-Fn14 inh 90
CCSc1nc(COC(=O)NC)c(COC(=O)NC)n1C	none (no result: HSP90 refold inh, aSyn 5UTR inh)
C/[N+]([O-])=C\c1coc2ccccc2c1=O	none
CCOC(=O)C1=C[C@@H](C(C)(C)C)N(S(=O)(=O)c2ccc(C)cc2)[C@H]1c1cccc(Cl)c1	none (no result: HSP90 refold inh, aSyn 5UTR inh)
COc1ccc(/C=N\NC(=O)c2ccc(=O)[nH]n2)cc1O	none
COc1c2c(cc3oc(=O)c4c5ccc(O)cc5oc4c13)OC(C)(C)CC2	TWEAK-Fn14 inh 77, TROY signal inh 77 (no result: HSP90 refold inh)
Cc1ccc(CNC(=O)C(=O)NCCC2CCCCN2S(=O)(=O)c2ccc(C)cc2)cc1 (stereo not drawn)	none (no result: HSP90 refold inh)
CC(C)(C)OC(=O)NCc1ccc(NC(=O)c2nc[nH]c2C(=O)N[C@@H](Cc2ccccc2)C(=O)OCc2ccccc2)cc1	C8 TRAIL sens 83 (no result: HSP90 refold inh)
COc1cc(/C=C2\SC(=N)N(c3ccc(F)cc3)C2=O)ccc1O	TWEAK-Fn14 inh 52
O=C(O)c1ccc(CN2C[C@@H](CO)O[C@@H](n3cnc4c(NCc5ccc(F)cc5)ncnc43)C2)cc1	none (no result: HSP90 refold inh, aSyn 5UTR inh)
COc1cc(CCC(=O)Nc2ccc(C)c(S(=O)(=O)N3CCCCCC3)c2)cc(OC)c1OC	TWEAK-Fn14 inh 51 (no result: HSP90 refold inh, aSyn 5UTR inh)
CC(C)CNC(=O)C1C(=O)Nc2ccccc2C(=O)N1C1CCCCC1 (stereo not drawn)	none (no result: HSP90 refold inh, TWEAK-Fn14 inh, aSyn 5UTR inh, TROY signal inh)
O=C1c2cc([N+](=O)[O-])ccc2-c2cc(Br)c(N=C(NO)C(F)(F)F)cc21	TROY signal inh 79 (no result: HSP90 refold inh, aSyn 5UTR inh)
COc1ccc(C(=O)Nc2nc(-c3ccc([N+](=O)[O-])cc3)c(-c3ccccc3)s2)cc1	TWEAK-Fn14 inh 57
O=[N+]([O-])c1ccc(NC(=S)NCCc2ccc(F)cc2)cc1	TWEAK-Fn14 inh 65.9
CCc1nnc(NC(=O)CSc2nc(C)cc(C)c2C#N)s1	C8 TRAIL sens 73
Cc1nnc(SCC(=O)N2CCC(c3noc4ccc(F)cc34)CC2)s1	TWEAK-Fn14 inh 68
COc1ccc(NC(=S)NNc2ccc([N+](=O)[O-])cc2S(=O)(=O)Nc2ccc(C)cc2C)cc1	none
CS(=O)(=O)N1CCc2cc(-c3csc(NC(=O)Cc4ccccc4)n3)ccc21	TWEAK-Fn14 inh 58
CCN(CC)c1ccc(N=C2C(=O)Nc3ccccc32)cc1	TWEAK-Fn14 inh 52
N#C/C(=N\Nc1cccc([N+](=O)[O-])c1)C(=O)c1ccc(Br)cc1	TWEAK-Fn14 inh 52
Cc1ccc(NC(=S)c2nc3ccccc3[nH]2)c(C)c1	C8 TRAIL sens 73
CC(C)(C)OC(=O)NCCCC[C@H](NC(=O)c1[nH]cnc1C(=O)Nc1ccccc1)C(=O)OC(C)(C)C	C8 TRAIL sens 59 (no result: HSP90 refold inh)
CC(=O)Nc1cc(Cl)c(N=Cc2ccc(O)cc2O)cc1Cl	TWEAK-Fn14 inh 77
CCC(c1ccc(O)cc1)C(CC)c1ccc(O)cc1 (stereo not drawn)	TROY signal inh 52 (no result: HSP90 refold inh, aSyn 5UTR inh)
Cc1cnc(NS(=O)(=O)c2ccc(N)cc2)nc1-c1ccccc1O	none (no result: HSP90 refold inh, aSyn 5UTR inh)
COc1cc(NCCCn2cnc(C(=O)Nc3ccc(C)c(C)c3)n2)cc(OC)c1OC	none (no result: HSP90 refold inh, aSyn 5UTR inh)
O=C(NC1CCCC1)C1c2ccccc2OCC(=O)N1Cc1ccco1 (stereo not drawn)	none (no result: HSP90 refold inh, aSyn 5UTR inh)
CC12CCC(=O)C=C1CCC1C2C(O)CC2(C)C1CCC2(O)C(=O)COC(=O)CCC1CCCC1 (stereo not drawn)	none (no result: HSP90 refold inh, aSyn 5UTR inh)
COc1ccccc1C(CCNCc1ccc(N(C)C)cc1)c1ccc(OC(C)C)cc1 (stereo not drawn)	aSyn 5UTR inh 135
Cc1[nH]n(-c2ccccc2)c(=O)c1N=Nc1ccc2c(c1)OCCO2	none
Cc1ccc(S(=O)(=O)N2CCC(C(=O)N3CCN(c4ccccn4)CC3)CC2)cc1	TWEAK-Fn14 inh 76
CN(C(=O)c1ccc(S(=O)(=O)c2cccc(Cl)c2)c([N+](=O)[O-])c1)C1CCCCC1	TWEAK-Fn14 inh 92.5, TROY signal inh 55.7
CC1(C(=O)Nc2cccc3ccccc23)CCN1C(=O)Cc1ccccc1Cl (stereo not drawn)	none (no result: HSP90 refold inh, aSyn 5UTR inh)
CC1(C(=O)Nc2cccc(Oc3ccccc3)c2)CCN1Cc1cc2ccccc2o1 (stereo not drawn)	none (no result: HSP90 refold inh, aSyn 5UTR inh)
COc1ccc(N(Cc2cc(=O)[nH]c3ccccc23)C(=O)CCl)cc1	C8 TRAIL sens 96
Nc1c(NC(=O)CC[n+]2ccccc2)cccc1[N+](=O)[O-]	TWEAK-Fn14 inh 52
Oc1cc(Nc2ccccc2)cc2cccnc12	none (no result: HSP90 refold inh, aSyn 5UTR inh)
COc1ccc(-c2csc3ncnc(N4CCN(c5ccccc5[N+](=O)[O-])CC4)c23)cc1	none
CC(=O)N(C1CC(C)C(C#N)(C#N)C1(C#N)C#N)N(C)C (stereo not drawn)	HIF-2a inh 46
CC(=O)c1cccc(NC(=O)c2ccc(-n3cncn3)c3ccoc23)c1	none (no result: HSP90 refold inh, aSyn 5UTR inh)
COc1cccc(/C=C/C(=O)N2CCN(S(=O)(=O)c3ccccc3)CC2)c1OC	TWEAK-Fn14 inh 73
O=C(Nc1nc(-c2ccccn2)cs1)c1cccc(-n2cnnn2)c1	aSyn 5UTR inh 83
COc1cccc(-c2cnc(C(O)c3ccc(Cl)c(Cl)c3)[nH]2)c1 (stereo not drawn)	none (no result: HSP90 refold inh, aSyn 5UTR inh)
